Only some compounds are listed: those with a hit (about 3% of all), similar ones and a draw of the others.
PAFAH2 inh = PAFAH2 enzyme inhibitors, primary screen, biochemical, fluorescence polarization, human | Platelet-activating factor acetylhydrolase 2, cytoplasmic (Homo sapiens), Q99487 | recombinant PAFAH2, FP-rhodamine activity probe | inhibition, % at 3.39 µM | 0.99% of 340,000 active | AID 492956, 2010;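 active means inhibition above the mean over all tested compounds plus 3 SD, cut at about 30% in these data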;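 further: inhibitors block probe labeling of enzyme so polarization drops; 0% = enzyme with DMSO and 100% = wells lacking PAFAH2 protein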
PAFAH1B2 inh = PAFAH1B2 enzyme inhibitors, primary screen, biochemical, fluorescence polarization, human | Platelet-activating factor acetylhydrolase IB subunit alpha2 (Homo sapiens), P68402 | 1.2% of 340,000 active | inhibition, % at 3.39 µM | recombinant PAFAH1B2, FP-rhodamine activity probe;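 active means inhibition above the mean of all tested compounds plus 3 SD, cut at about 24% in these data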;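 further: 0% = enzyme with DMSO and 100% = wells lacking PAFAH1B2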
DAGLB inhibitor = DAGLB lipase inhibitors, primary screen, biochemical, fluorescence, HTS; Diacylglycerol lipase-beta (Homo sapiens), Q8NCG7; HEK293T DAGLB membrane lysate, EnzChek fluorogenic substrate; 0.059% of 340,000 active; AID 504411, 2011; inhibition, % at 5.17 µM; in the data active means inhibition above about 34%;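 further: 0% = enzyme with vehicle and 100% = wells lacking enzyme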
ATG4B inh = ATG4B protease inhibitors, primary screen, biochemical, fluorescence, uHTS. inhibition, % at 8.33 µM. 0.51% of 340,000 active. ATG4B cleavage of LC3-PLA2, NBD-HPC fluorescence, 1 h; in the data active means inhibition above about 40%
pPAFAH inh = pPAFAH enzyme inhibitors, primary screen, biochemical, fluorescence polarization, human; recombinant pPAFAH, FP-rhodamine probe fluorescence polarization; inhibition, % at 3.39 µM; Platelet-activating factor acetylhydrolase (Homo sapiens), Q13093; 1.5% of 330,000 active;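 active means inhibition above the mean inhibition across the screen plus 3 SD, cut at about 25% in these data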;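 further: inhibitors block binding of the rhodamine activity-based probe so polarization drops; 0% = enzyme with DMSO and 100% = wells lacking pPAFAH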
Target sequence (Q13093 whole entry, looked up): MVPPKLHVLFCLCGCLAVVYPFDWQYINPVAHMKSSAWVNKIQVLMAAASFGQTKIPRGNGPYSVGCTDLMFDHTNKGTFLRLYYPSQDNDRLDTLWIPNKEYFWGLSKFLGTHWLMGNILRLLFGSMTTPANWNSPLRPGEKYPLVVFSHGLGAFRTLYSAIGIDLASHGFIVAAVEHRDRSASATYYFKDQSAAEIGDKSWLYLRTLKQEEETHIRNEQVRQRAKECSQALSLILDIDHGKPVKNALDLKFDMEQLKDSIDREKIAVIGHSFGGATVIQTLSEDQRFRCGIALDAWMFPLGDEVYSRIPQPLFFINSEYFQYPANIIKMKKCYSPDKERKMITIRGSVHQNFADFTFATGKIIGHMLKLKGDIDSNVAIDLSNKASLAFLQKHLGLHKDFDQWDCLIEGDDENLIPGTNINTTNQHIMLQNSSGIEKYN
PAFAH1B3 FP inh = PAFAH1B3 enzyme inhibitors, primary screen, biochemical, fluorescence polarization, human; Platelet-activating factor acetylhydrolase IB subunit alpha1 (Homo sapiens), Q15102; recombinant PAFAH1B3, FP-rhodamine probe; inhibition, % at 3.39 µM; 0.28% of 340,000 active;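 active means inhibition above the screen-wide average of all tested compounds plus 3 SD, cut at about 25% in these data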;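 further: 0% = enzyme with DMSO only and 100% = wells lacking PAFAH1B3 protein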
PAFAH2 FP conf = PAFAH2 enzyme inhibitors, confirmation, biochemical, fluorescence polarization, human; shares compounds with PAFAH2 inh; recombinant PAFAH2, FP-rhodamine activity probe; inhibition, % at 3.39 µM; 65% of 2,300 active; AID 493030, 2011;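 active means mean inhibition over three repeats above a set limit taken from the earlier primary screen, cut at about 30% in these data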;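 further: inhibitor blocks binding of rhodamine activity probe so polarization falls; 0% = enzyme with DMSO and 100% = wells lacking PAFAH2 protein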
An asterisk follows results filed as active; . = not tested or not shown.

SMILES | PAFAH2 inh | PAFAH1B2 inh | DAGLB inhibitor | ATG4B inh | pPAFAH inh | PAFAH1B3 FP inh | PAFAH2 FP conf
O=C(COC(=O)c1ccc(O)cc1)NC1CCCC1 | 77* | -3 | 3 | 2 | 14 | 5 | 73*
COc1ccccc1-n1c(C)c2c(OC)cccc(=O)c2c1C | 39* | 4 | 2 | -3 | 13 | 5 | 55*
O=C(Nc1ccn(CCCNCc2cccc3ccccc23)c(=O)n1)OCc1ccccc1 | . | . | 2 | . | . | . | .
CC(=O)Nc1ccc(C(=O)OCC(=O)NC2CCCCCCC2)cc1 | 79* | 8 | 3 | -1 | -10 | 16 | 75*
CC(OC(=O)Cc1ccc(Br)cc1)C(=O)NC1CCCCC1C (stereo not drawn) | 0 | 10 | -3 | -2 | -2 | 5 | .
Cc1cc(C)c(NC(=O)CN2C(=O)CC(C)S(=O)(=O)c3ccccc32)c(C)c1 (stereo not drawn) | 7 | -1 | -2 | -12 | 5 | 4 | .
COc1cccc(OC)c1C1=NC(C)(C)CO1 | -8 | 2 | -2 | 3 | 2 | 7 | .
O=C(O)c1cccc(-c2nnn(Cc3ccccc3Cl)n2)c1 | 84* | 7 | -1 | -6 | 1 | 0 | 2
Cc1cc(C(=O)OCC(=O)Nc2cccc(S(N)(=O)=O)c2)c(C)o1 | 28 | 4 | 2 | -5 | 5 | 4 | .
Cc1ccnc(N2CCN(C(=O)CSc3nc4ccccc4nc3N3CCC(C)CC3)CC2)c1 | 4 | 3 | -7 | 2 | 6 | 5 | .
CC1CCCC(NC(=O)COC(=O)/C=C/c2ccc3c(c2)OCO3)C1C (stereo not drawn) | 82* | 4 | -1 | 1 | 4 | 1 | 75*
Cc1ccc(/C=C2/SC(=S)N(CCCC(=O)Nc3cc([N+](=O)[O-])ccc3O)C2=O)cc1 | 32* | 4 | 4 | 0 | 8 | 9 | 16
CC1CCCC(NC(=O)COC(=O)c2ccccc2Sc2ccccc2C#N)C1C (stereo not drawn) | 27 | 1 | -1 | 18 | 2 | 1 | .
CC(=O)Nc1ccc(C(=O)OCC(=O)N(C)C2CCCCC2)cc1 | 32* | 2 | -1 | -1 | -7 | -1 | 27
COc1ccc(-c2nnc(Nc3nc4c(OC)cccc4s3)o2)cc1 | 10 | 9 | 12 | -14 | 19 | 10 | .
O=c1cc(-c2ccc(O)c(O)c2)oc2ccc3ccccc3c12 | 35* | -2 | 13 | -21 | . | 6 | 47*
CCCc1cc(=O)n(-c2nc3ccccc3s2)[nH]1 | 25 | 1 | 5 | 2 | 3 | 2 | .
O=C(CCn1cnnn1)Nc1ccccc1 | 4 | 1 | 0 | 1 | 3 | 2 | .
Cn1cccc1C(=O)OCC(=O)N1CCc2ccccc21 | 31* | 5 | 0 | -8 | 2 | 0 | 18
COc1ccc(S(=O)(=O)N(C)C[C@H]2Oc3ccc(NS(=O)(=O)c4ccccc4)cc3CC(=O)N([C@H](C)CO)C[C@@H]2C)cc1 | 5 | 11 | 3 | -13 | 15 | 11 | .
Cc1c(NS(=O)(=O)c2cccc(C(=O)OCC(=O)N(C)C3CCCCC3)c2)c(=O)n(-c2ccccc2)n1C | 34* | 2 | 0 | -26 | 5 | 2 | 21
Cn1c(=O)c2nc3ccccc3nc2n(C)c1=O | 2 | 4 | 0 | 4 | 3 | 10 | .
CCc1nc(CNC(=O)C2CCC(=O)N(CCc3cccc(F)c3)C2)no1 (stereo not drawn) | 3 | -8 | -5 | 22 | -1 | 2 | .
CCCC(Oc1ccc(Br)cc1)c1nc2c3cc(OC)c(OC)cc3nc(=S)n2[nH]1 (stereo not drawn) | 33* | 15 | -2 | 25 | 10 | 13 | 22
